Assay results reported in PubChem BioAssay.
The source made the active and inactive calls. Unless noted, the rule behind the calls is not given here.

Key:
[1] = resazurin metabolic signal in HepG2 cells – cell-based, resazurin fluorescence, 24 h, PK04 Diversity Set, profiling panel (AID 1172); conditions: HepG2 viability, higher = more signal; note: test concentration not given here
[2] = budding yeast growth changes without added modifier – OD600, strain BY4716, 24 h, basal condition, primary screen (AID 1173); conditions: S. cerevisiae BY4716 growth, OD600, 24 h; higher = more signal, called active from +8 up or from −8 down
[3] = viability profiling in MM1S myeloma cells – cell-based, resazurin fluorescence, basal, 24 h, PK04 Diversity Set, profiling panel (AID 1174); conditions: higher = more signal, called active from +8 up or from −8 down;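 note: MM1S multiple myeloma cell line; test concentration not given here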
[4] = biological target: Dihydroorotate dehydrogenase (quinone), mitochondrial (Plasmodium falciparum (isolate 3D7)) (UniProt Q08210); assay: inhibition of P. falciparum DHODH – biochemical, C-terminal His tag, absorbance 600 nm, primary screen (AID 1175); conditions: PfDHODH enzyme, DCIP absorbance 600 nm; higher = more signal, called active from +8 up or from −8 down;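 note: recombinant parasite enzyme with a five histidine tag at its C terminus; test concentration not given here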
[5] = inhibition of PAO1 biofilm formation – strain PAO1, LB-PBS medium, absorbance 600 nm, primary screen (AID 1176); note: test concentration not given here; conditions: P. aeruginosa PAO1 growth/biofilm, A600, 12 h; higher = more signal
[6] = growth modulation of vineyard yeast isolate – strain RM11-1a, OD600, basal, 24 h, primary screen (AID 1177);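 note: cultures grown under basal conditions with no added stressor; test concentration not given here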; conditions: S. cerevisiae RM11-1a growth, OD600, 24 h; higher = more signal, called active from +8 up or from −8 down
[7] = growth of efflux-deficient E. coli DRC39 – strain DRC39, OD650, 24 h, E. coli filamentation inducers, primary screen (AID 1178);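 note: growth measured as culture turbidity by optical density at 650 nm; test concentration not given here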; conditions: E. coli DRC39 acrAB, higher = more signal, called active from +8 up or from −8 down
[8] = growth of efflux-deficient E. coli DRC39 – strain DRC39, OD650, 48 h, E. coli filamentation inducers, primary screen (AID 1179);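 note: screen aims at cell division blockers that make cells filament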; conditions: E. coli DRC39 delta-acrAB growth, higher = more signal, called active from +8 up or from −8 down
[9] = viability profiling in RPMI8226 myeloma cells – cell-based, resazurin fluorescence, basal, 24 h, PK04 Diversity Set, profiling panel (AID 1180); conditions: higher = more signal;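 note: RPMI8826 multiple myeloma cell line at 5000 cells per well; test concentration not given here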
[10] = biological target: E3 ubiquitin-protein ligase XIAP (Homo sapiens) (UniProt P98170); assay: small molecules binding XIAP protein – biophysical, small-molecule microarray, fluorescence 635 nm, primary screen (AID 1181); conditions: higher = more signal;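 note: score merges 667 nm emission and signal to noise over triplicate slides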
E3 ubiquitin-protein ligase XIAP (Homo sapiens), sequence (P98170 whole entry, looked up): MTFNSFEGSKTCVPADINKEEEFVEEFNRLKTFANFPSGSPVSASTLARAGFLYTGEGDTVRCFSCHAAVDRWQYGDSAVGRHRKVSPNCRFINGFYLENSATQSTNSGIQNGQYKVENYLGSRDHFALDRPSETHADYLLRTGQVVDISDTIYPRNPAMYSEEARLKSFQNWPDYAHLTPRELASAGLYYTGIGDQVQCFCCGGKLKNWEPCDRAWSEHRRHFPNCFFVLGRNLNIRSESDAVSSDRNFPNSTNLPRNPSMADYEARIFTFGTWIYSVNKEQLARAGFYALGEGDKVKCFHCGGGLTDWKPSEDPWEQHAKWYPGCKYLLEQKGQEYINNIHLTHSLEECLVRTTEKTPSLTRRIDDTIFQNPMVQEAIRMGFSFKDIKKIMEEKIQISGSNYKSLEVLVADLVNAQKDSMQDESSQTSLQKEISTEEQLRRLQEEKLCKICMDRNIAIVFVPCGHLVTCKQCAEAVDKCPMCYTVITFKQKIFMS

Dihydroorotate dehydrogenase (quinone), mitochondrial (Plasmodium falciparum (isolate 3D7)), sequence (Q08210 whole entry, looked up): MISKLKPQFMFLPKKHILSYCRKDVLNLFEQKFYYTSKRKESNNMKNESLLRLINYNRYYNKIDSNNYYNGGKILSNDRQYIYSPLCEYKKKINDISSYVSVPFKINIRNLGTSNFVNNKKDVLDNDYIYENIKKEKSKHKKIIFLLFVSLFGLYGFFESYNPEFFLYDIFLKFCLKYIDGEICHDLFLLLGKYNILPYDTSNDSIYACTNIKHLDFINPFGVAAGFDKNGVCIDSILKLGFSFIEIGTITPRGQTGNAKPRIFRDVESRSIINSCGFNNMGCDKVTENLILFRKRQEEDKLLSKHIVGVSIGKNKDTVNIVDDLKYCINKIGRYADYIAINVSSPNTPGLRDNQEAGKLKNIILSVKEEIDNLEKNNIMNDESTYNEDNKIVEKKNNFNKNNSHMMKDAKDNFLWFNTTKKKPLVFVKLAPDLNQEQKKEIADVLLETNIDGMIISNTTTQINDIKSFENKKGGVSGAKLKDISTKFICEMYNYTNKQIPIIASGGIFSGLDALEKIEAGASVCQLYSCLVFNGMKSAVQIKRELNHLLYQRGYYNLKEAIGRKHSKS

Row | Structure (SMILES) | z-score [1] | z-score [2] | z-score [3] | composite z-score [4] | z-score [5] | z-score [6] | z-score [7] | z-score [8] | z-score [9] | composite z-score [10]
1 | CC#CCOCCC=C1c2ccccc2[C@@H](OC)[C@@H]1C | 0.651 | -1.71 (inactive) | -0.725 (inactive) | -0.412 (inactive) | 0.204 (inactive) | -0.551 (inactive) | -0.158 (inactive) | 0.212 (inactive) | 0.258 | 2.61
2 | COC(=O)C1=C(C)N(Cc2ccccc2)C2=C3C(=O)OCC[C@@H]3[C@@](O)(C(=O)OC)C(=O)N2[C@@H]1c1ccccc1 | 1.11 | -0.319 (inactive) | -1.3 (inactive) | 0.524 (inactive) | -0.458 (inactive) | 0.681 (inactive) | 0.933 (inactive) | 0.575 (inactive) | -0.0018 | -0.0931
3 | CC(=O)OC[C@H]1O[C@H](CCON=C(C)C)C=C[C@@H]1OC(C)=O | -0.97 | 0.421 (inactive) | -0.54 (inactive) | -0.0136 (inactive) | 0.265 (inactive) | 0.404 (inactive) | 0.795 (inactive) | -0.844 (inactive) | -0.0326 | -0.102
4 | CO[C@@H]1COC(=O)[C@H](COCc2ccccc2)NC(=O)CC=C[C@@H](C)[C@H](OC)COC(=O)[C@@H](C)NC(=O)CC=C[C@H]1C | 0.532 | -1.01 (inactive) | -2.05 (inactive) | 0.262 (inactive) | -0.908 (inactive) | 0.496 (inactive) | 1.4 (inactive) | 0.287 (inactive) | -0.795 | -0.0939
5 | CCc1cc2c(nc1CC)CCN(CCC(C)=NOC(C)CN1CCCCc3nc(C)c(C)cc31)C2 (stereo not given) | 0.465 | -1.61 (inactive) | 0.0376 (inactive) | 0.0164 (inactive) | 0.417 (inactive) | 1.18 (inactive) | -0.148 (inactive) | -1.83 (inactive) | 0.825 | -0.02
6 | CC[C@@H](c1ccccc1)n1c(=O)n2n(c1=O)[C@H]1[C@H](O)[C@@H]3O[C@@H]3C(=NOCc3ccccc3)[C@H]1CC2 | -1.67 | -1.04 (inactive) | -2.51 (inactive) | 0.149 (inactive) | -0.0819 (inactive) | -0.15 (inactive) | -0.527 (inactive) | -0.95 (inactive) | -2.34 | -0.0062
7 | COc1cccc([C@H](O)Cn2cc(-c3ccc(CON=C(C)C)cc3)nn2)c1 | -0.262 | -0.377 (inactive) | -0.307 (inactive) | -0.217 (inactive) | 0.475 (inactive) | -0.47 (inactive) | 0.419 (inactive) | 0.291 (inactive) | -0.0501 | -0.167
8 | CC(C)C(=O)N[C@H]1CCCN1C(=O)C=Cc1ccccc1 | -0.274 | 0.881 (inactive) | -0.46 (inactive) | 0.581 (inactive) | 0.897 (inactive) | 1.18 (inactive) | -0.0435 (inactive) | -0.898 (inactive) | -1.03 | -0.0476
9 | CSCC[C@@H]1NC(=O)CC=C[C@@H](C)COC(=O)[C@H](C)COC1=O | 0.376 | -1.59 (inactive) | 0.745 (inactive) | -0.766 (inactive) | 0.483 (inactive) | -2.43 (inactive) | 1.17 (inactive) | -0.216 (inactive) | -0.135 | 0.418
10 | COc1ccc(O[C@H]2C=C[C@@H](c3ccccc3)O[C@@H]2CON=C(C)CCN2CCCc3nc(C)c(C)cc32)cc1 | 0.165 | -0.855 (inactive) | -0.662 (inactive) | -0.752 (inactive) | 0.699 (inactive) | -0.351 (inactive) | -0.321 (inactive) | -0.112 (inactive) | -0.164 | 2.22
11 | C=CC[C@@H]1C=C[C@H](ON=C(C)CCN2CCCCc3nc(C)c(C)cc32)[C@@H](CO)O1 | 0.162 | 0.399 (inactive) | -0.201 (inactive) | -0.923 (inactive) | 0.323 (inactive) | 0.334 (inactive) | -0.275 (inactive) | -0.681 (inactive) | -0.103 | 0.183
12 | O=C1C[C@H](c2ccccc2)[C@H](c2ccc(Br)cc2)O1 | -0.598 | -8.77 (active) | -0.118 (inactive) | -1.24 (inactive) | 0.605 (inactive) | -2.74 (inactive) | 0.358 (inactive) | -1.67 (inactive) | 0.0497 | -0.0438
